Measured values as given in publication PMC12136788.
Residue numbers refer to the chain shown, from its start. The full ranking holds about 5,800 sequences; the median of “enrichment r” is about 0.54, and the highest 2% start at about 16. The sample as a whole holds a higher share of the highest values than the screen did.

B1: chr4:140153917:140154018:-|5pUTR|ENSG00000196782|msi1|FALSE|bound_elsewhere (ssRNA)
RNA: GGGAGUUCUACAGUCCGACGAUCUUUGCAGUCGCCUCGGACUGUCCAUGUGUUUACUUCCCCCAGCCCGAGGAUUCGAUAUCUAGGUUCCUGUGAAAUGCAACUGAGCAGCCAAAGUACUUUGAGAACACGGGGCGGCAUAAACAACAGAGGAUUGAGCAUCA
B2: ENSG00000070961:be:win_2801|CDS|ENSG00000070961|bound_else_gene|NA|bound_elsewhere_windowed (ssRNA)
RNA: GGGAGUUCUACAGUCCGACGAUCGUCAUGCAUUCUAUCAACUUGUAGUAGUCUUUACACUCUUAUUUGCUGGAGAAAAGUUUUUUGACAUUGAUAGUGGAAGAAAUGCUCCUUUGCAUGCUCCUCCUUCAGAACAUUAUACUACAACAGAGGAUUGAGCAUCA
B3: chr10:122937732:122937852:-|CDS|ENSG00000119965|unk|total|mutant (ssRNA)
RNA: GGGAGUUCUACAGUCCGACGAUCGUAAGUGACAACUCAAAUAUACCCAACUCCGAGUUGCUGCCUUUUCUCCAGAAUUUAUGCCGUCAAGUUAAUCAUCUCCAUGUGGGAAAUAAGACCGAGUGUCAGGAAAACAUCACCAAGCAACAGAGGAUUGAGCAUCA
B4: chr4:168927217:168927233:+|3pUTR|ENSG00000129116|msi1_unk|FALSE|overlapping (ssRNA)
RNA: GGGAGUUCUACAGUCCGACGAUCAACCACCCAAAUGACCAAGGCAUAUAUAGUAUUUGGAGGAAUCAGGGGUUUGGAAGGAGUAGGGAGGAGAAUGAAGGAAAAUGCAACCAGCAUGAUUAUAGUGUGUUCAUUUAGAUAAAACAACAGAGGAUUGAGCAUCA
B5: chr19:57593639:57593745:+|3pUTR|ENSG00000171649|unk|total|mutant (ssRNA)
RNA: GGGAGUUCUACAGUCCGACGAUCUGAACCUUCUUAUUUCUCUACAUUCUUGCCAUACUUGGUAUGGUCCGUCUUUUUAAUUUCCGUUGUUUUAACCGCUGUAUAACCGCAUCUGUCUGUGAUUUUAUUGCAUUUUUCUGGUAUCAACAGAGGAUUGAGCAUCA
B6: chr7:123541454:123541562:-|3pUTR|ENSG00000128609|unk|total|mutant (ssRNA)
RNA: GGGAGUUCUACAGUCCGACGAUCUCCACCGUGUCAUUUUAUUUCCGUCAUUAUUGAAUUAUACCAUUUACUCUGUUUUCUUACCGUCUUAAUUUUAUUAUAUUUUGUUGUUACUGUAUUAUAUUUGAAAACCUUCAAAUCCGACAACAGAGGAUUGAGCAUCA
B7: chr19:57593639:57593745:+|3pUTR|ENSG00000171649|unk|FALSE|unique (ssRNA)
RNA: B5 RNA with C68U, C69A, C83U, C84A, C95U, C96A, C106U, C107A
B8: chr3:15254852:15254953:-|3pUTR|ENSG00000131370|msi1|total|mutant (ssRNA)
RNA: GGGAGUUCUACAGUCCGACGAUCAAACUGUUAAUUCUGUCACAGCCUGUAUAUUUCCGUCAUUUGUAAAUCUCUUCAUACAACCGUGACUUCUUUUUUGACUGAUACAGUAUCUUAAUUACAAGGUUAUUUUGUACUUGUCUUCAACAGAGGAUUGAGCAUCA
B9: chr1:228494639:228494729:+|3pUTR|ENSG00000168159|msi1_unk|FALSE|overlapping (ssRNA)
RNA: GGGAGUUCUACAGUCCGACGAUCGCCAUCGUGUCUCAUCUUGCUGUUAUCUCUAGCUCUUUCCCUCCUCCCAUUUCCUUUAGUAGUUGAAUUUUGCAAAGCUUGUAGCAGUAGCUCAGUUGCCUGCAGCAUCCUUGUGUGUAGCAACAGAGGAUUGAGCAUCA
B10: chr10:30313878:30313980:-|CDS|ENSG00000107951|unk|total|mutant (ssRNA)
RNA: GGGAGUUCUACAGUCCGACGAUCUGUUUUUAUAUUUAAGCCCUUCAUGUACUUACUCAUUUUUUCUUCUGUGUAAUAAUCUACCGGGAAGGGAGCAAAACAAACCUGAUUCUUCUCCUCUGUACAUUCAGAAUCCAUUUGAAACAACAGAGGAUUGAGCAUCA
B11: chr17:58090057:58090109:+|3pUTR|ENSG00000264364|msi1_unk|FALSE|overlapping (ssRNA)
RNA: GGGAGUUCUACAGUCCGACGAUCGGGUAGGAUUAGCUUGAAUCUUUUUUUUCUUUACAUUUUUCUCCUGUCUGCUCCCUGCUUAGCCCUCAGUUUCCUCAUUCCUCUGGAGUUCUCUUAGAGCAGCCCCUGUUGUUAGUUGGCCAACAGAGGAUUGAGCAUCA
B12: chr1:228494639:228494729:+|3pUTR|ENSG00000168159|msi1_unk|total|mutant (ssRNA)
RNA: GGGAGUUCUACAGUCCGACGAUCGCCAUCGUGUCUCAUCUUGCUGUUAUCUCCCGCUCUUUCCCUCCUCCCAUUUCCUUCCGCCGUUGAAUUUUGCAAAGCUUGCCGCAGCCGCUCAGUUGCCUGCAGCAUCCUUGUGUGCCGCAACAGAGGAUUGAGCAUCA
B13: chr1:20742972:20743075:-|3pUTR|ENSG00000127483|unk|FALSE|unique (ssRNA)
RNA: GGGAGUUCUACAGUCCGACGAUCUAACCCUUUCUUAUUUGUAUUUGUUUUAGUAUUGUGAAGUUGUGUUAAAUAGUACUAGCUAGAAAUACAAAUUUCUGGUUAUCAUUUCUCUUCCCUGUGGCACUUGACAUUUUAAUUGUCCAACAGAGGAUUGAGCAUCA
B14: chr12:39618871:39619093:-|CDS|ENSG00000173208|unk|total|mutant (ssRNA)
RNA: GGGAGUUCUACAGUCCGACGAUCUAUUAUGAUGUUCUCCCAAUCUGUGGCUCACUUGUAUUCCAAUCUGACCAAACCUAUUUCCGAUGUAAUGCUGACCUCCUAUACACUCAUUCAAACUGCUACAUCCAGAGGAGCAAGCCCCAACAGAGGAUUGAGCAUCA
B15: chr8:17753977:17754079:-|CDS|ENSG00000129422|unk|FALSE|bound_elsewhere (ssRNA)
RNA: GGGAGUUCUACAGUCCGACGAUCAAAAAAGCAGAAAUUCUAAUUAACAAGACACAUAAGCAGCAGUUUAAUAAACUCAUUACUAGCCAGGCUGUGCAUGUUACAACUCAUUCUAAAAAUGCUUCACACAGGGUUCCAAGAACACAACAGAGGAUUGAGCAUCA
B16: chr1:152032676:152032810:-|CDS|ENSG00000163191|unk|FALSE|unique (ssRNA)
RNA: GGGAGUUCUACAGUCCGACGAUCGGACCCUGGUGUCCUUGACCGCAUGAUGAAGAAACUGGACACCAACAGUGAUGGUCAGCUAGAUUUCUCAGAAUUUCUUAAUCUGAUUGGUGGCCUAGCUAUGGCUUGCCAUGACUCCUUCAACAGAGGAUUGAGCAUCA
B17: chr2:27041412:27041530:+|3pUTR|ENSG00000119777|msi1_unk|total|mutant (ssRNA)
RNA: GGGAGUUCUACAGUCCGACGAUCACUUCAAAAUGCCCAGCCUGCCCCAAAUGCCUCUAAGCCCCUCCCUGUCCCCUCCCUUGCCGUCCUACUUCUUCCAACUUUCCAUUCCCCAUCAUGCUGGGGGUCUUGGUCACAAGGCUCCAACAGAGGAUUGAGCAUCA
B18: chr11:49981574:49982501:-|CDS|ENSG00000221954|control|control|control (ssRNA)
RNA: GGGAGUUCUACAGUCCGACGAUCGAACAAUAGCUUGGAGGGGAGGUGUAAAGCCCUCUCCACCUGUAUUUCUCACAUCAUAGUAGUUGUCUUAUUCUUUGUGCCCUGUAUAUUUGUGUAUCUGCGCUCAGUGACCACUCUGCCCAACAGAGGAUUGAGCAUCA
B19: ENSG00000070961:be:win_5801|3pUTR|ENSG00000070961|bound_else_gene|NA|bound_elsewhere_windowed (ssRNA)
RNA: GGGAGUUCUACAGUCCGACGAUCGAAAAGGGAAAUGUUUUCAGUUUUCUUUUUUAUUUUGGUUAUGCUUAAAUAUGAAUGUAAUUACCAAAAGAUUUAGAAGUGCAUGUGCUUUGGAGGAUUUGUAUUGAGCUUUUACAGUAUCAACAGAGGAUUGAGCAUCA
B20: chr15:34980028:34980129:-|3pUTR|ENSG00000198146|msi1|FALSE|unique (ssRNA)
RNA: GGGAGUUCUACAGUCCGACGAUCGGUUCUGUUAUUUAAGCCUGUUCUAAGUUUGAUCAAAUGGCAAUGACUAGGUCUAGUUUUAGUUUUUAUUUUUGCAGGAGUCUAUUGCUAAAGAAUUUUAUUUUGAUGCUUGUUAAAUUUCAACAGAGGAUUGAGCAUCA
B21: chr10:11920118:11920232:-|3pUTR|ENSG00000151461|unk|FALSE|unique (ssRNA)
RNA: GGGAGUUCUACAGUCCGACGAUCGUAGUAUAUUUAGUCGGAGAGCACAUCUGUAUGCGACAACUUGAUUACAUCUUUUUUUCUAGCUAUUUUGCAUUUUUUCUUUUACCAUGUUUCAGUUUCUGCAUGUAGAUUUAAAUAAAACAACAGAGGAUUGAGCAUCA
B22: ENSG00000114744:stop:overlap|stop_codon|ENSG00000114744|stop_codon|NA|stop_codon (ssRNA)
RNA: GGGAGUUCUACAGUCCGACGAUCAACAAGCAUUGGAAGAGAUGAAGACAAAUCACUGUAGGAGAGUUGUUCGCAACAUCAAGUAGUACCAGUUUUAAGGUUUUAAUUCAUUUGAAUCACUUAUGAAUUGAUGAUAUACAGCAACAACAGAGGAUUGAGCAUCA
B23: chr11:35231809:35232301:+|3pUTR|ENSG00000026508|msi1|FALSE|unique (ssRNA)
RNA: GGGAGUUCUACAGUCCGACGAUCACAACACCAAGAAUUGAUUUUGUAGCCAACAUUCAUUCAAUACUGUUAUAUCAGAGGAGUAGGAGAGAGGAAACAUUUGACUUAUCUGGAAAAGCAAAAUGUACUUAAGAAUAAGAAUAACAACAGAGGAUUGAGCAUCA
B24: ENSG00000070961:be:win_4501|3pUTR|ENSG00000070961|bound_else_gene|NA|bound_elsewhere_windowed (ssRNA)
RNA: GGGAGUUCUACAGUCCGACGAUCCCUUUUGUUCAGAAUUUAGUAGAUUGUUUAAUGCAGGACAUCAACUACAUAAUGAAAGAUGCUUGAAAUGCUUUUGUUAUUUCAGGCAAAUCAAAUUAAAUCAGACUAUCAAACUACAAGCAACAGAGGAUUGAGCAUCA
B25: chr12:39553730:39553837:-|3pUTR|ENSG00000173208|unk|FALSE|unique (ssRNA)
RNA: GGGAGUUCUACAGUCCGACGAUCGAAGUAUGUUAAGCUAAGCACAGAGAAAAAAAGGCAGCAAGACAUGUUUUAUAAGAUUUUAGCAUUAAGGAAGUAUAUGAUCUGACUUUUCAGAAGAAAAUAAACAAAUGCAUUAUGUAACAACAGAGGAUUGAGCAUCA
B26: chr15:83017406:83017507:-|3pUTR|ENSG00000064726|msi1|FALSE|unique (ssRNA)
RNA: GGGAGUUCUACAGUCCGACGAUCGGCCUAAUAAAAUGCCCAAGAAAAUAUUCAGUGCAUUUAUAGAGAAGGAUAUUUUGUAGUAGUAUAGUAAUGUGUUAUGUAGUACAGUUUUAAAGCUAUAAAUGGAAUUUUGUGUAAAUUCAACAGAGGAUUGAGCAUCA
B27: chr15:34980028:34980129:-|3pUTR|ENSG00000198146|msi1|total|mutant (ssRNA)
RNA: B20 RNA with U71C, A72C, U77C, A78C, U83C, A84C
B28: chr15:83017406:83017507:-|3pUTR|ENSG00000064726|msi1|total|mutant (ssRNA)
RNA: B26 RNA with U63C, A64C, U80C, A81C, U83C, A84C, U88C, A89C, U103C, A104C
B29: chr7:157269180:157269282:+|3pUTR|ENSG00000009335|unk|FALSE|unique (ssRNA)
RNA: GGGAGUUCUACAGUCCGACGAUCAUUUUAGGUUGUUUUAUGUUGAAUGUUCUAUAUCUUAUUAGUUAAUUUGUAUAUUUUAUUAGUAUUUUGGAAAUAGCAUAUCUGAGACUGAAGAGAAAUUGACAAUUCACUUAUUUGUGGCAACAGAGGAUUGAGCAUCA
B30: chr10:11920118:11920232:-|3pUTR|ENSG00000151461|unk|total|mutant (ssRNA)
RNA: B21 RNA with U25C, A26C, U34C, A35C, U83C, A84C, U129C, A130C

target: MSI1 full-length (mouse, UniProt Q61474 1-362); experiment: nsRBNS (natural sequence RNA bind-n-seq); RBNS binding buffer (assumed for nsRBNS): 25 mM Tris pH 7.5, 150 mM KCl, 3 mM MgCl2, 0.01% Triton X-100, 500 ug/ml BSA, 20 U/ml SUPERase-In, 4 C; UNK is unkempt and MSI1 is Musashi-1; names of the RNAs are library labels; protein concentration not given here; high values mean tight binding
Sequence (Q61474 whole entry): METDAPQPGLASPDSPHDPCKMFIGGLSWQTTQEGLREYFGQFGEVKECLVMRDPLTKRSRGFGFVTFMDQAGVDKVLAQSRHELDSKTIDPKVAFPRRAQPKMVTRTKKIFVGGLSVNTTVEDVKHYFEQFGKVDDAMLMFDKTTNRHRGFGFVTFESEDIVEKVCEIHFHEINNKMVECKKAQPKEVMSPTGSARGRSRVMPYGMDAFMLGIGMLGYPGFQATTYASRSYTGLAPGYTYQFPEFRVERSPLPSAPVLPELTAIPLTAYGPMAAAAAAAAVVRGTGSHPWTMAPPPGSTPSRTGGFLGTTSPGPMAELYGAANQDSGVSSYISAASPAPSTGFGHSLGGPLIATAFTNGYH

In order of rising binding signal:
1. B16  0.264 enrichment R
2. B1  0.362 enrichment R
3. B8  0.393 enrichment R
4. B3  0.448 enrichment R
5. B10  0.482 enrichment R
6. B28  0.489 enrichment R
7. B14  0.621 enrichment R
8. B24  0.644 enrichment R
9. B12  0.702 enrichment R
10. B30  0.709 enrichment R
11. B27  0.774 enrichment R
12. B23  0.807 enrichment R
13. B2  0.822 enrichment R
14. B17  0.832 enrichment R
15. B19  1.05 enrichment R
16. B5  1.4 enrichment R
17. B25  2.43 enrichment R
18. B15  2.45 enrichment R
19. B18  2.83 enrichment R
20. B13  3.75 enrichment R
21. B11  4.46 enrichment R
22. B4  4.58 enrichment R
23. B29  12.7 enrichment R
24. B22  16.3 enrichment R
25. B7  19.1 enrichment R
26. B9  21.5 enrichment R
27. B21  23.3 enrichment R
28. B6  37 enrichment R
29. B26  44.9 enrichment R
30. B20  77.2 enrichment R
